Results from PubChem BioAssay.

What follows are compounds tested on Sonic hedgehog protein (Shh) (assay: Sonic hedgehog microarray binding compounds – biochemical, small-molecule microarray, 635/667 nm fluorescence, primary screen (AID 1151;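 note: Shh protein binding to compounds spotted on small-molecule microarray slides; score combines spot fluorescence intensity with signal-to-noise across triplicate slides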)). Conditions: 635 nm fluorescence, higher = more signal.

Structure (SMILES)	composite z-score
CCO[C@H](c1cc(OC)cc([N+](=O)[O-])c1OC)[C@H](C)C=CCC(=O)OC	1.7
COC(=O)[C@H](C)NC(=O)CCC1CC(OC(=O)NCCc2ccc(F)cc2)CC2(CCCC(COC(=O)NCc3cccc(C(F)(F)F)c3)O2)O1 (stereo not given in full)	1.09
CCOC(=O)[C@H](CC(C)C)NC(=O)CCC1CC(OC(=O)NCc2ccc3c(c2)OCO3)CC2(CCCC(COC(=O)NCc3cccc(C(F)(F)F)c3)O2)O1 (stereo not given in full)	0.387
COC(=O)[C@H](C)NC(=O)CCC1CC(OC(=O)NCc2ccc3c(c2)OCO3)CC2(CCCC(COC(=O)NCc3cccc(C(F)(F)F)c3)O2)O1 (stereo not given in full)	1.28
C[C@@H](c1ccccc1)N1C(=O)[C@H]2[C@H]3[C@H](O)[C@H](O)CC(=NO[C@@H]4O[C@H](CO)[C@@H](O)[C@H](O)[C@H]4O)[C@H]3CC[C@H]2C1=O	0.457
CCc1cc2c(nc1CC)CCN(CCC(C)=NO[C@H](C)c1cn([C@H](CO)Cc3ccccc3)nn1)C2	0.236
O=C1C[C@@H](O)[C@@H](O)[C@@H]2[C@@H]3C(=O)N(Cc4ccccc4)C(=O)[C@@H]3CC[C@@H]12	0.772
COc1ccc(O[C@H]2C=C[C@@H](c3ccccc3)O[C@@H]2CON=CC[C@@H]2C=C[C@H](OC(C)=O)[C@@H](COC(C)=O)O2)cc1	0.328
Cc1ccc(S(=O)(=O)n2c3ccccc3c3nnc(C(=O)c4ccccc4)nc32)cc1	0.766
CCCNC(=O)OC[C@H]1O[C@H](CCON=C(C)CCC(=O)OC[C@H]2O[C@H](c3ccccc3)C=C[C@@H]2Oc2ccc(OC)cc2)C=C[C@@H]1Oc1ccc(OC)cc1	-0.137
COC(=O)CC=C[C@@H](C)[C@H](OCc1cccc(-c2ccccc2)c1)C1CCCCC1	0.412
O=C(NN=C1C[C@@H](O)[C@@H](O)[C@@H]2[C@@H]3C(=O)N(Cc4ccccc4)C(=O)[C@@H]3CC[C@@H]12)OCc1ccccc1	-0.0067
COc1ccc(COC(=O)NN=C2C[C@@H](O)[C@@H](O)[C@@H]3[C@@H]4C(=O)N(Cc5ccccc5)C(=O)[C@@H]4CC[C@H]23)cc1	-1.44
COc1ccc(O[C@H]2C=C[C@@H](c3ccccc3)O[C@@H]2CON=C(C)CCC(=O)OC[C@H]2O[C@H](c3ccccc3)C=C[C@@H]2Oc2ccc(OC)cc2)cc1	2.02
CCCNC(=O)OC[C@H]1O[C@H](CCON=Cc2ccc(C(=O)N3[C@H](c4ccc(C)cc4)[C@@H](C)CC[C@H]3C(=O)OC)cc2)C=C[C@@H]1Oc1ccc(OC)cc1	0.396
CCOC(=O)CCN1C(=O)[C@H]2[C@H]3[C@H](O)[C@H](O)CC(=NNC(=O)OCc4ccccc4)[C@@H]3CC[C@H]2C1=O	1.26
C[C@@H](c1ccccc1)N1C(=O)[C@H]2[C@H]3[C@H](O)[C@H](O)CC(=NOCc4ccccc4)[C@H]3CC[C@H]2C1=O	0.378
COC(=O)CC=C[C@@H](C)[C@@H](C=NOC[C@@H](O)[C@H]1O[C@@H]2OC(C)(C)O[C@@H]2[C@H]1O)NS(=O)(=O)c1ccc(C)cc1	0.288
O=C(NN=C1C[C@@H](O)[C@@H](O)[C@@H]2[C@@H]3C(=O)N(C4CCCCC4)C(=O)[C@@H]3CC[C@H]12)OCc1ccccc1	-0.554
Cc1cc2c(nc1C)CCCCN2CC(C)ON=C[C@@H](C)[C@H](OCc1ccccc1)C(C)C (stereo not given in full)	-0.436
CCOC(=O)[C@H](CC(C)C)NC(=O)CCC1CC(OC(=O)NCc2cccc3ccccc23)CC2(CCCC(COC(=O)NCCC(C)C)O2)O1 (stereo not given in full)	0.784
CC(C)CON=C1C[C@@H](O)[C@@H](O)[C@@H]2[C@@H]3C(=O)N(C[C@@H]4CCCO4)C(=O)[C@@H]3CC[C@@H]12	-0.321
C=CC[C@@H]1C=C[C@H](ON=C(C)CCC(=O)OC[C@H]2O[C@H](c3ccccc3)C=C[C@@H]2Oc2ccc(OC)cc2)[C@@H](CO)O1	-0.317
CO[C@@H]1COC(=O)CC=C[C@@H](C)[C@@H]2C=C[C@H](O)[C@@H](COC(=O)CC=C[C@H]1C)O2	2.13
COC(=O)[C@H](C)NC(=O)CCC1CC(OC(=O)NCc2cccc3ccccc23)CC2(CCCC(COC(=O)NCC(c3ccccc3)c3ccccc3)O2)O1 (stereo not given in full)	0.759
